The record followed here is PubChem BioAssay AID651812 (National Center for Advancing Translational Sciences (NCATS), 2012).

Among all 2,100 compounds or so, about 650 (31%) were called active. Another 16% or so got no clear call; they are omitted. Calls come from the whole dose curve; as a rule, active = well fitted inhibition curve with a large enough effect; inconclusive = small, poorly fitted or top-dose-only effect; inactive = flat fitted curve, though single readings scatter. The list shows a part of the results.
Potency is the fitted concentration of half-maximal effect.

The nature of this experiment: qHTS for inhibitors of Vif-A3G interactions: Cherry picks. For activity, negative = fluorescence increase: % of control where 0% means no effect. Note: nearly all actives have a fitted effect of over 80% in size. The settings on record: HeLa A3G-eYFP + Vif (tagged APOBEC3G with the HIV-1 protein that degrades it), 24 h; Potency: eYFP fluorescence increase; series mostly up to 36.9 µM; activity, negative = fluorescence increase: at the top concentration. Summed up: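 HeLa cells stably expressing A3G-eYFP and Vif, cultured overnight then exposed to compounds at several concentrations for 24 hours at 37 C, 5% CO2; cellular yellow fluorescence (488 nm ex, 500-530 nm em) imaged on Acumen, MG132 positive control.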
With `COc1cc(C(=O)N/N=C/c2ccccn2)cc(OC)c1OC`, the “activity, negative = fluorescence increase” value is -9.13% (inactive).
Consider `Brc1ccc2c(c1)[C@H]1OCC[C@H]1[C@@H](c1cccs1)N2`, for which the “activity, negative = fluorescence increase” value is -13.1% (inactive).
Turning to `CC(/C=N/NC(=O)c1cc(-c2ccccc2)nc2ccccc12)=C\c1ccco1`, the “activity, negative = fluorescence increase” value was -8.64% (inactive).
On the same count and under the same terms, then `COc1cccc(Sc2ccccc2/C=N/NC(N)=O)c1`, with -2.6% (inactive); and `COc1cc(C(=O)OCC(=O)Nc2ccc(N3CCOCC3)cc2)ccc1OCC(C)C`, with 0.73% (inactive); and `CCOc1ccc(S(=O)(=O)NCc2ccccn2)cc1NC(=O)c1ccccc1`, with 0.368% (inactive).
As to `CCN1/C(=C/c2ccc3ccccc3[n+]2CC)C=Cc2ccccc21`, the Potency is 9.2 µM (active).
For the compound `N#C/C(=C/c1cccs1)c1ccccn1`, the Potency is 14 µM (active).
For `Cc1cc(N)cc(C)c1-c1c(Br)cc(N)cc1Br`, the “activity, negative = fluorescence increase” value was -5.29% (inactive).
For the compound `CCCCN(CCCC)c1ccc(/C=C/c2ccnc3ccccc23)cc1`, the Potency was 16.4 µM (active).
For the compound `O=C(CCCCn1c(=O)c2ccccc2n(Cc2ccc(F)cc2)c1=O)NCc1ccco1`, the “activity, negative = fluorescence increase” value is -10.3% (inactive).
For `c1ccc2c(CCc3c[nH]c4ccccc34)ccnc2c1`, the Potency was 23.1 µM (active).
Turning to `O=C(O)c1cccc(-c2ccc(/C=N/Nc3ccc([N+](=O)[O-])cc3)o2)c1`, the Potency was 18.4 µM (active).
Take `C=C(C)CNC(=S)N/N=C1\CCCCc2ccccc21`: the “activity, negative = fluorescence increase” value is -2.89% [at 46.1 µM] (inactive).
For the compound `Nc1c(C(=O)N/N=C/c2cccnc2)oc2nc(-c3ccccc3)cc(-c3ccco3)c12`, the Potency is 5.8 µM (active).
On to `CN1/C(=C/C=C(C#N)C#N)C(C)(C)c2ccccc21`, for which the Potency is 18.4 µM (active).
Regarding `COCCCNC(=S)N/N=C/c1ccc(OC)cc1`, the “activity, negative = fluorescence increase” value is 10.1% [at 46.1 µM] (inactive).
As to `COc1ccc(/C=C/C=C2\NC(=S)NC2=O)cc1`, the Potency was 6.51 µM (active).
As to `COc1cccc(C(=O)Nc2ncc3c(n2)CC(c2ccc(OC)cc2OC)CC3=O)c1` (stereo unspecified), the “activity, negative = fluorescence increase” value is -12.1% (inactive).
With `O=c1[nH]c(NCc2ccco2)nnc1Cc1ccccc1Cl`, the “activity, negative = fluorescence increase” value is -11.5% (inactive).
With `COc1cccc(Cn2c(-c3nonc3NC(C)=O)nc3ccccc32)c1`, the “activity, negative = fluorescence increase” value is -5.99% [at 46.1 µM] (inactive).
In the case of `CCOc1cc(C(=O)NN=C2CCCC2)cc(OCC)c1OCC`, the “activity, negative = fluorescence increase” value is -3.08% (inactive).
Regarding `Cc1c(N2C(=O)/C(=C/c3ccc(N(C)C)cc3)N(C)C2=S)c(=O)n(-c2ccccc2)n1C`, the Potency is 18.4 µM (active).
Regarding `CC(C)(C)C(=O)Nc1sc2c(c1C#N)CCN(Cc1ccccc1)C2`, the “activity, negative = fluorescence increase” value is -0.815% [at 46.1 µM] (inactive).
`Cc1ccc(Cn2c(SCc3ccc(C(=O)NC4CCCC4)cc3)nc3ccncc32)cc1`: the “activity, negative = fluorescence increase” value is 3.2% [at 46.1 µM] (inactive).
Still for that read-out and setting: then `c1ccc(-c2nccc(-c3ccc4c(c3)OCO4)n2)cc1`, with -0.239% (inactive).
`Cc1cc(NC(=O)c2ccco2)cc(-c2nc3cc(Cl)ccc3o2)c1O`: the Potency is 18.4 µM (active).
Consider `Cc1ccc(CNC(=O)Cc2ccc(-n3cccc3)cc2)cc1`, for which the “activity, negative = fluorescence increase” value is -0.685% (inactive).
As for `Cc1ccc(N/C(N)=N/c2nc(CSc3nnc(C)s3)cc(=O)[nH]2)c(C)c1`, the “activity, negative = fluorescence increase” value is -3.92% (inactive).
Consider `Cc1ccc(O)c(Nc2c3ccccc3nc3ccccc23)c1`, for which the “activity, negative = fluorescence increase” value was -3.08% [at 46.1 µM] (inactive).
Take `O=C(Nc1nc(-c2ccccn2)cs1)C1CCCC1`: the “activity, negative = fluorescence increase” value is 2.08% [at 46.1 µM] (inactive).
With `O=C(CSc1nc(-c2ccco2)cc(C(F)(F)F)n1)Nc1cccnc1`, the “activity, negative = fluorescence increase” value was 1.16% (inactive).
On to `COc1ccc(OC)c(-c2cc(-c3cccnc3)nc(N)c2C#N)c1`, for which the “activity, negative = fluorescence increase” value was -1.36% (inactive).
As to `CCOCCCNC(=O)/C(C#N)=C/c1ccc([N+](=O)[O-])o1`, the Potency is 20.6 µM (active).
As for `CC(C)CC[n+]1ccccc1/C=C/c1ccc(N(C)C)cc1`, the Potency was 20.6 µM (active).
As to `CCN(CC)c1nc(C)c(C(=S)Nc2cc([N+](=O)[O-])ccc2Cl)s1`, the “activity, negative = fluorescence increase” value is 7.74% [at 46.1 µM] (inactive).
As to `O=C(Cc1ccccc1)N/N=C/c1ccc(-c2ccc([N+](=O)[O-])cc2)o1`, the Potency was 17.7 µM (active).
On the same count and under the same terms, then `NN=C1c2ccccc2C(=O)C1C(=O)C(c1ccccc1)c1ccccc1` (stereo unspecified), with 12.5 µM (active).
On to `Nc1nc(SCc2ccc(Cl)cc2Cl)nc2nc3c(cc12)CCCC3`, for which the Potency is 23.1 µM (active).
On to `N#C/C(=C/c1ccc(N2CCCCCC2)o1)c1cccc(F)c1`, for which the Potency is 3.66 µM (active).
Regarding `O=C1Nc2ccc(Br)cc2C12NNc1ccccc1O2` (stereo unspecified), the Potency is 17.7 µM (active).
Take `O=C(NCc1ccccc1)C(=O)NCC1COc2ccccc2O1` (stereo unspecified): the “activity, negative = fluorescence increase” value was -0.45% (inactive).
The same measure, in the same setting: the same measure for `O=C(NCc1cccnc1)c1ccc([N+](=O)[O-])o1`: -7.07% (inactive); for `Cc1ccccc1NC(=O)c1ccc2c(c1)c(C)c(C)n2Cc1ccccc1`: -2.97% [at 46.1 µM] (inactive).
With `Cc1ccc(C(=O)NC2c3ccccc3-c3ccccc32)cc1`, the “activity, negative = fluorescence increase” value is -6.92% (inactive).
As for `CCN1/C(=C/c2cc[n+](C)cc2)C=Cc2cc(C)ccc21`, the Potency is 23.1 µM (active).
`COc1cc(-c2cnc3c(NC(C)=O)cc(-c4ccccc4CN(C)C)cn23)cc(OC)c1OC`: the “activity, negative = fluorescence increase” value is -4.76% (inactive).
Regarding `CC(=O)Nc1sc2c(c1-c1nc3ccccc3s1)CCN(C(C)C)C2`, the Potency was 18.4 µM (active).
Consider `COc1ccc(OC)c(NC(=O)Cn2c(=O)n(-c3ccc(Cl)cc3)c(=O)c3c(C)c(C)sc32)c1`, for which the Potency was 14.6 µM (active).
Regarding `CC(=O)Nc1sc(C)c(C)c1C(=O)OCC(=O)Nc1ccccc1`, the Potency is 20.6 µM (active).
Same read-out and setting: the same measure for `Cc1nnc(NC(=O)c2sc3nc(-c4cccs4)cc(C(F)(F)F)c3c2N)s1`: 9.2 µM (active); for `O=c1[nH]c2ccccc2nc1/C=C(\O)c1cccs1`: 18.4 µM (active).
Take `COc1cc(/C=C2/SC(=S)N(CC3CCCO3)C2=O)ccc1O` (stereo unspecified): the Potency is 18.4 µM (active).
Regarding `COc1ccc2o/c(=N/NC(=O)c3cccs3)c(C(N)=O)cc2c1`, the Potency was 14 µM (active).
On to `O=C(NN=Cc1c(O)ccc2ccccc12)c1ccc2c(c1)OCO2`, for which the “activity, negative = fluorescence increase” value is -26.3% [at 46.1 µM] (inactive).
`Cc1cc([N+](=O)[O-])ccc1-c1ccc(/C=N/NC(=O)c2ccc(Br)o2)o1`: the Potency was 16.4 µM (active).
On to `O=C(NC(=S)Nc1ccc(N2CCCCC2)c(Cl)c1)c1ccc2c(c1)OCCO2`, for which the “activity, negative = fluorescence increase” value was -0.693% [at 46.1 µM] (inactive).
Turning to `COc1cc(N(C)C)c(OC)cc1/C=C/c1ccnc2ccccc12`, the Potency is 20.6 µM (active).
Consider `CCOC(=O)C1=C(Cc2ccc(F)cc2)C(=O)c2ccccc2C1=O`, for which the Potency is 20.6 µM (active).
Consider `COc1ccccc1N1CCN(C(=O)c2cc(=O)c3cc(C)ccc3o2)CC1`, for which the “activity, negative = fluorescence increase” value is -7.42% (inactive).
In the case of `C=C(C(=O)c1ccccc1)C(NC(C)(C)C)c1ccccc1` (stereo unspecified), the “activity, negative = fluorescence increase” value is 4.2% (inactive).
On to `NC(=S)N/N=C\c1ccc(-c2cccc(Cl)c2Cl)o1`, for which the “activity, negative = fluorescence increase” value was -27.6% (inactive).
Same read-out and setting: then `Clc1ccccc1Cn1c(/C=C/c2ccco2)nc2ccccc21`, with -3.73% (inactive); and `COc1ccc(C(=O)Nc2sc3c(c2C#N)CCN(C(C)=O)C3)cc1`, with -8.58% (inactive); and `CC(=O)Nc1ccc(-c2ccnc3c2CC(C(=O)Nc2cccc(N(C)C)c2)O3)cc1` (stereo unspecified), with -0.193% (inactive).
Take `CCN(Cc1ccccc1)c1ccc(/C=C/c2nccc3ccccc23)cc1`: the Potency was 20.6 µM (active).
